Source: PubChem (several laboratories)
Rows were chosen to be rich in hits. Some 5.9% of all compounds tested hit in one or more screens of this group.
rCAG RNA binder = molecules binding r(CAG) RNA repeats; r(CAG) RNA repeat, TO-PRO-1 dye displacement fluorescence; inhibition, % at 3 µM; 370,000 compounds, 1.3% hits; AID 651821;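 active = inhibition above the plate cutoff, the mean of all test compounds on that plate plus 3 SD, cut at about 35% in these data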;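 note: 0% = DMSO alone and 100% = 100 µM mitoxantrone as full dye displacement; higher means more dye released from RNA so lower well fluorescence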
PRMT1 FP inh = inhibitors of human PRMT1. recombinant PRMT1, activity-based probe fluorescence polarization. AID 652257. inhibition, % at 2.79 µM. Q99873. 370,000 compounds, 1.3% hits;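 active = inhibition above about 21% made by adding two undisclosed values, limit read from the data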
Target sequence (Q99873 whole entry, looked up): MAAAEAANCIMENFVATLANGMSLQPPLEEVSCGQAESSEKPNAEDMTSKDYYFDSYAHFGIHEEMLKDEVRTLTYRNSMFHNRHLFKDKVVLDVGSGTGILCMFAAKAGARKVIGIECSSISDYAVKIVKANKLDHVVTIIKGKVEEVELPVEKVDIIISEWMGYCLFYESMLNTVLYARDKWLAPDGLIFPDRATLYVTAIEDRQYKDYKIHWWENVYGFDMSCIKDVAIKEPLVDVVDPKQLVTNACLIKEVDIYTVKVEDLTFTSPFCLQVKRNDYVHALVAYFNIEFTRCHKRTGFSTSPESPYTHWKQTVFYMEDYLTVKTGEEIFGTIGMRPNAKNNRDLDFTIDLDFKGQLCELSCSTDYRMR
Rtt109 Vps75 = inhibitors of Candida albicans Rtt109/Vps75 histone acetyltransferase; AID 540336; Q5AAJ8; inhibition, % at 34.9 µM; purified Rtt109/Vps75, ThioGlo CoA-SH fluorescence, 4 h; 330,000 compounds, 0.16% hits;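 active = inhibition of at least 50% in every replicate; inconclusive = best replicate reaches 50% inhibition but some replicates fall short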
Target sequence (Q5AAJ8 whole entry, looked up): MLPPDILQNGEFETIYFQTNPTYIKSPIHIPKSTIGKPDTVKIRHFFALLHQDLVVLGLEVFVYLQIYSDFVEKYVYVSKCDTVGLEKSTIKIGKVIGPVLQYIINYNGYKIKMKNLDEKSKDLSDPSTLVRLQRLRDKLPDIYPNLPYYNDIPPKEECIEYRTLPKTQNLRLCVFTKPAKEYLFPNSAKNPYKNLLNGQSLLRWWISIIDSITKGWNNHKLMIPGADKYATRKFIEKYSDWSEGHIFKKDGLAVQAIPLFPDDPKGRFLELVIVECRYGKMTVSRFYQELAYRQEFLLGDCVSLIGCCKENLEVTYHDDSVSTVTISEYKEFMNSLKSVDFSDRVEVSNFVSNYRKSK
LANA-H2B inh = blocks KSHV LANA binding to histone H2A/H2B; Q9QR71; cell-free LANA-H2A/H2B peptide, fluorescence polarization; inhibition, % (test concentration not listed); 320,000 compounds, 0.6% hits; AID 2629; in the data active = inhibition mostly above about 10%, no sharp cut-off; inactive = mostly below about 6.7%
ABHD5-PLIN5 inh = inhibitors of human ABHD5-perilipin-5 interaction; Split G. princeps luciferase complementation, luminescence, 4 h; inhibition, % at 4 µM; 360,000 compounds, 0.78% hits; AID 602281;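 active = inhibition above the mean inhibition across every tested compound plus 3 SD, cut at about 22% in these data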;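 note: 0% = DMSO only wells and the 100% control is not disclosed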
ALR inh = inhibitors of human sulfhydryl oxidase ALR; inhibition, % (no concentration beside the values); purified ALR, DTT oxidation, H2O2 HRP-luminol luminescence; AID 485317; 290,000 compounds, 3.8% hits; P55789;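 active = mean replicate inhibition above about 79%, with every replicate also reaching it, limit read from the data; inconclusive = only one of the two criteria met; inactive = mean below limit and not every replicate reaching it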
The depositor's hits bear a star; ? = inconclusive; · = no result given; + = active, no number.

SMILES | rCAG RNA binder | PRMT1 FP inh | Rtt109 Vps75 | LANA-H2B inh | ABHD5-PLIN5 inh | ALR inh
O=C(NN=Cc1ccc(O)cc1)C(=O)NN=Cc1ccc(O)cc1 | 5.3 | 0.9 | -0.5 | · | 1.9 | ·
CCn1c(-c2ccccc2O)n[nH]c1=S | -0.1 | 2.3 | 17.9 | -4.0 | 3.4 | 92.2*
Cc1ccc(Nc2c(N)c(=O)oc3ccccc23)cc1 | 0.4 | 2.9 | -1.9 | 0.9 | -9.3 | ·
O=S(=O)(NC1CCCCC1Sc1ncccn1)c1ccccc1 (centres undefined) | 0.1 | 0.1 | 1.8 | 12.7* | 2.5 | 4.5
Cn1c(=O)c(NCCc2ccccc2)c2c3c(cccc31)C(=O)c1ccccc1-2 | -81.8 | + | 0.5 | 128.0* | 0.5 | -31.8
CCc1nnc(NS(=O)(=O)c2ccc(NC(=O)/C=C/c3ccc(OC)cc3OC)cc2)s1 | 82.3* | 0.1 | 22.7 | 3.7 | 8.1 | 12.9
Cc1oc(-c2ccc(Cl)cc2)nc1CSCC(=O)NC1CCN(Cc2ccccc2)CC1 | -8.6 | 0.7 | -2.1 | 5.0 | 8.8 | 97.7*
COc1ccc(S(=O)(=O)N(CCc2ccccc2)CC(=O)N2CCOCC2)cc1 | -3.9 | -1.9 | 4.3 | -9.2 | -9.8 | 98.9*
Cc1noc(C)c1S(=O)(=O)N(C)C[C@@H]1OCc2cn(nn2)CCCC(=O)N([C@H](C)CO)C[C@H]1C | 2.2 | -3.6 | · | · | · | ·
CCOC(=O)/C(C#N)=C(/C)c1ccc(OC)cc1 | 0.8 | -0.3 | 3.4 | -3.0 | 6.6 | -1.2
C=CCN(C(=O)[C@@H](CCCC)[C@@H](O)c1ccc2ccccc2c1)c1ccccc1 | 0.2 | -2.6 | · | · | · | ·
O=C(NC(=S)N1CCN(c2ccc(F)cc2)CC1)c1cccs1 | 4.9 | 6.8 | 0.1 | 1.4 | -8.4 | 94.5*
CCS(=O)(=O)N1CCN=C1SCc1ccc(F)cc1 | 0.2 | -1.8 | -4.8 | 1.8 | 4.7 | 88.8*
CCN(CCCNC(=O)CN1C(=O)COc2ccccc21)c1ccccc1 | -3.4 | 2.6 | 3.5 | 4.5 | -5.3 | 98.8*
COc1cccc(NC(=O)n2ccc3ccc(-c4ccc5ccn(C(=O)Nc6cccc(OC)c6)c5c4)cc32)c1 | 31.2 | 4.4 | · | · | · | ·
COc1cc(/C=C2\SC(N3CCC(C)CC3)=NC2=O)ccc1O | -4.6 | -6.5 | -4.1 | 1.2 | 0.6 | 90.4*
Cc1oc(-c2ccc(Cl)cc2)nc1CN1CCCC(C(=O)NCc2cccnc2)C1 (centres undefined) | -7.4 | -1.0 | 7.2 | 2.1 | 4.2 | -1.6
C/C=C/C(=O)OCC(=O)Nc1ccc(C)c(S(=O)(=O)N(C)C)c1 | 4.7 | 0.6 | 1.6 | -16.4 | -4.0 | 3.9
NNC(=O)c1ccc(COc2cccc3cccnc23)cc1 | 3.3 | 1.7 | · | 0.7 | 1.4 | 97.7*
CCOC(=O)C1=C(C)NC(=O)C1CC(=O)Nc1ccccc1 (centres undefined) | · | · | · | 0.9 | · | 96.2*
Cn1c(CSCc2ccc(F)cc2)n[nH]c1=S | 3.0 | 1.8 | 3.7 | -0.8 | -4.1 | 6.5
CCOc1ccc(-c2nc(CSCC(=O)NC3CC3)c(C)o2)cc1 | · | · | -4.0 | 4.7 | 6.0 | 98.6*
COc1cc(/C=C2\NC(=S)N(C)C2=O)ccc1O | -10.8 | -6.8 | 10.2 | -7.2 | 2.2 | 98.9*
CCN(CC)S(=O)(=O)c1ccc(C(=O)/C=C/c2ccc(-c3ccc([N+](=O)[O-])cc3)o2)cc1 | 18.9 | 10.7 | -2.3 | 1.4 | 6.2 | -8.1
CC(C)CC1OC(C)Cc2[nH][nH]c(=O)c21 (centres undefined) | 0.2 | -2.2 | · | · | -2.7 | ·
SMILES | rCAG RNA binder | PRMT1 FP inh | Rtt109 Vps75 | LANA-H2B inh | ABHD5-PLIN5 inh | ALR inh
C=C(C)C(=O)Nc1ccc2nn(-c3ccccc3O)nc2c1 | 3.2 | 4.3 | · | · | -3.0 | ·
COc1cccc(NC(=O)CN(C2=NC3CS(=O)(=O)CC3S2)c2cccc(C)c2)c1 (centres undefined) | 4.8 | 2.2 | -1.0 | 2.9 | 0.1 | 98.4*
Cn1c(=O)c2c(ncn2CC(=O)Nc2nc3ccc(F)cc3s2)n(C)c1=O | 4.6 | -1.0 | -5.1 | -1.5 | 1.2 | 98.8*
CC(NC1CCCCC1)C(=O)NN=C(c1ccccc1)c1ccccc1 (centres undefined) | -7.5 | 2.5 | 4.3 | 129.5* | -1.5 | 8.2
O=C(Nc1nnc(-c2ccc3c(c2)CCCC3)o1)c1c(F)cccc1F | 24.5 | 0.3 | 2.5 | -3.5 | 0.5 | 95.2*
Cc1cc(O)c(C(=O)/C=C/c2ccccc2O)c(=O)o1 | 4.1 | 4.8 | 3.8 | 157.9* | 9.6 | -6.0
COC(=O)C1=C(C)N(Cc2ccccc2C(F)(F)F)C(=NCc2ccc(OC)cc2)NC1c1ccccc1 (centres undefined) | 7.1 | 0.7 | · | · | · | ·
O=C(Nc1ccccc1)c1c(F)c(F)c(F)c(F)c1F | 1.3 | 0.1 | -2.0 | -2.1 | -0.9 | -5.7
COc1cccc(/C=C/C(=O)OCC(=O)NCCNC(=O)COC(=O)/C=C/c2cccc(OC)c2)c1 | 4.3 | 1.7 | -3.6 | 4.0 | -8.2 | -1.0
Cc1ccc(NC(=O)CSc2nccn2Cc2ccco2)cc1 | -4.5 | 0.9 | -2.6 | -0.5 | 3.2 | 89.4*
COc1ccc(N2CCN(S(=O)(=O)CCNC(=O)c3ccc(Br)o3)CC2)cc1 | -4.8 | 17.7 | -17.1 | -11.2 | 9.0 | 46.3
O=C1C=CC(=O)N1Cc1ccncc1 | 9.5 | 6.8 | -8.3 | · | 0.3 | ·
O=C(Nc1ccc(C(=O)O)cc1)/C(=C\c1ccc2c(c1)OCO2)NC(=O)c1ccccc1 | 6.9 | -2.3 | 6.0 | -1.9 | 9.8 | -15.6
CCNC(=O)C(C)Sc1ccc(Cl)cc1 (centres undefined) | -2.3 | -1.8 | 1.8 | 12.4 | -7.0 | -17.0
Cc1snnc1C(=O)NC(=S)Nc1ccccc1 | 5.7 | 5.0 | -18.3 | -2.2 | -3.8 | 92.1*
COC(=O)/C(=N/Nc1ccc(C)cc1)N1CCCc2ccccc21 | -5.5 | -0.3 | 5.2 | 6.8 | -1.2 | 98.7*
COc1ccc(-c2nc(CS(=O)CC(=O)N3CCN(C)CC3)c(C)o2)cc1OC (centres undefined) | 0.3 | -2.2 | -2.0 | -4.1 | -11.5 | 98.9*
Cc1cccnc1C(NC(=O)C1CCN(Cc2cn(C)c3ccccc23)CC1)c1ccc(Cl)cc1 (centres undefined) | 4.8 | -7.0 | · | · | 6.5 | ·
Cc1ccc(NC(=O)CSc2nnc(-c3cccnc3)n2-c2ccc(C)cc2)cc1 | -1.0 | 0.3 | 1.0 | -1.8 | 2.3 | -9.9
Cc1sc2ccc3sccc3c2[n+]1C | -2.1 | 76.5* | ? | -4.7 | -0.2 | 41.4
CCCCc1c(-c2ccccc2OC)ncn1Cc1ccc(OC)c(Cl)c1 | -0.2 | 8.4 | · | · | · | ·
